activity, negative = inhibition and Potency data for 36 molecules are collected here from PubChem BioAssay (NCATS).

Inconclusive results are not listed. A number with no mark means an inactive call. Calls of active or inactive are those of the source. The call rests on the fitted dose curve; in most records, active means well fitted inhibition curve with a large enough effect; inconclusive means small, poorly fitted or top-dose-only effect; inactive means flat fitted curve, though single readings scatter.

Test system in the first experiment: not listed separately
As to the kind of experiment: qHTS profiling for inhibitors of Plasmodium falciparum proliferation (AID 504749).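 Further: 0% = DMSO vehicle and full inhibition = artemisinin control; nearly all actives have a fitted effect of over 60% in size.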 Conditions: P. falciparum in erythrocytes, SYBR Green DNA, 72 h; at 28.7 µM (top of the series); parasite line A. An outline of the steps: (§1)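 In a 72 h erythrocytic culture (37 C, humidified, 5% CO2) at 2.5% hematocrit and 0.3% starting parasitemia, compounds were tested; SYBR Green I in detergent lysis buffer stained parasite DNA overnight.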
Background: Quantitative high-throughput screening tests each substance at several concentrations.
Turning to `CC1CCc2cc(F)cc3c(=O)c(C(=O)O)cn1c23` (stereo not drawn), the activity, negative = inhibition was -7.54%.
As to `O=c1[nH]c(=O)c2ccccc2o1`, the activity, negative = inhibition is 2.32%.
In the case of `NS(=O)(=O)c1cc(-c2nn[nH]n2)c(NCc2cccs2)cc1Cl`, the activity, negative = inhibition was 0.998%.
On to `Cn1c(=O)c2c(ncn2CCO)n(C)c1=O`, for which the activity, negative = inhibition is 2.6%.
As for `Nc1ncnc2c1ncn2[C@@H]1O[C@H](COP(=O)(O)O)[C@@H](O)[C@H]1O`, the activity, negative = inhibition is -10.7%.
`COc1ccc(C(=O)N2CCN(CC(=O)N3CCOCC3)CC2)cc1`: the activity, negative = inhibition was 2.87%.
Take `C[C@@H]1O[C@@H](OC[C@H]2O[C@@H](Oc3c(-c4ccc(O)c(O)c4)oc4cc(O)cc(O)c4c3=O)[C@H](O)[C@@H](O)[C@@H]2O)[C@H](O)[C@H](O)[C@H]1O`: the activity, negative = inhibition is 3.3%.
Take `CN1C(C)(C)CCCC1(C)C`: the activity, negative = inhibition is 8.89%.
As to `Cc1cccc(C(=O)O)c1O`, the activity, negative = inhibition was 14.5%.
With `Cc1cc(NC(=O)C2=C(O)c3ccccc3S(=O)(=O)N2C)no1`, the activity, negative = inhibition was 12.7%.
`NCC1CCC(C(=O)Oc2ccc(CCC(=O)O)cc2)CC1` (stereo not drawn): the activity, negative = inhibition was -0.969%.
For `O=C(O)Cn1c(C(=O)Nc2nc(-c3ccccc3Cl)cs2)cc2ccccc21`, the activity, negative = inhibition is 10.1%.
Still for that read-out and setting: then `CC(=O)Nc1ccc(OCCOCCOc2ccc(NC(C)=O)cc2)cc1`, with 6.75%.

The experiment is the same for the next values; noted with them: P. falciparum in erythrocytes, SYBR Green DNA, 72 h; at 28.7 µM (top of the series); parasite line B.
With `CNc1c2c(nn1C)CCCC2`, the activity, negative = inhibition was 23%.
Same read-out and setting: next, `NC(=O)CC[C@@H](N)C(=O)O`: 6.23%; `Cc1c(C(=O)NCCO)[n+](=O)c2ccccc2n1[O-]`: -1.36%; `CCCCOC(=O)c1ccc(N)cc1`: 10.8%.
Same read-out and setting: then `CCCCCCCC(=O)OCC(O)CO` (stereo not drawn), with -8.07%; and `CCOc1cc(NC(C)=O)ccc1C(=O)OC`, with 12.8%; and `C[C@@H](N)C(=O)O`, with 15.6%.
Consider `CC(N)CCCC(C)(C)O` (stereo not drawn), for which the activity, negative = inhibition is -7.47%.
In the case of `O=C(O)Cc1ccc(CCNS(=O)(=O)c2ccc(Cl)cc2)cc1`, the activity, negative = inhibition was -5.95%.
Same read-out and setting: next, `COC(=O)c1cccnc1`: 16.6%.
The same measure, in the same setting: then `O=C(Cn1ccnc1[N+](=O)[O-])NCCO`, with -2.11%; and `Cc1ccc(S(=O)(=O)NC(=O)NC2CCCCC2)cc1`, with 5.26%.
As for `C[N+](C)(C)CC[N+]1(C)Cc2c(Cl)c(Cl)c(Cl)c(Cl)c2C1`, the activity, negative = inhibition was 9.42%.
For the molecule `O=C(O)CCC(=O)O`, the activity, negative = inhibition was 13.7%.
`NC(=O)NS(=O)(=O)c1ccc(N)cc1`: the activity, negative = inhibition is 15.9%.
In the case of `O=C(/C=C/c1ccccc1)OCc1ccccc1`, the activity, negative = inhibition was -29.4%.
Regarding `COc1cc(C(=O)NCCCCCC(=O)O)cc(OC)c1OC`, the activity, negative = inhibition is 13.6%.
In the case of `O[C@@H]1CO[C@H]2[C@@H]1OC[C@@H]2O`, the activity, negative = inhibition is 1.12%.
Same read-out and setting: then `O=C(O)c1ccc(OCCCOc2ccc(C(=O)O)cc2)cc1`, with 9.9%.
On the same count and under the same terms, then `CC(=O)NS(=O)(=O)c1ccc(N)cc1`, with 10.5%; and `CC(=O)Nc1ccc(C(=O)O)cc1`, with 3.26%; and `CC1CCc2cc(F)cc3c(=O)c(C(=O)O)cn1c23` (stereo not drawn), with 6.45%.
Same read-out and setting: next, `O=c1[nH]c(=O)c2ccccc2o1`: 10.5%; `NS(=O)(=O)c1cc(-c2nn[nH]n2)c(NCc2cccs2)cc1Cl`: 13.7%; `Cn1c(=O)c2c(ncn2CCO)n(C)c1=O`: -3.88%.
Turning to `Nc1ncnc2c1ncn2[C@@H]1O[C@H](COP(=O)(O)O)[C@@H](O)[C@H]1O`, the activity, negative = inhibition was 4.33%.
Take `COc1ccc(C(=O)N2CCN(CC(=O)N3CCOCC3)CC2)cc1`: the activity, negative = inhibition is 20.6%.
As for `C[C@@H]1O[C@@H](OC[C@H]2O[C@@H](Oc3c(-c4ccc(O)c(O)c4)oc4cc(O)cc(O)c4c3=O)[C@H](O)[C@@H](O)[C@@H]2O)[C@H](O)[C@H](O)[C@H]1O`, the activity, negative = inhibition is 8.33%.
For `CN1C(C)(C)CCCC1(C)C`, the activity, negative = inhibition was 5.87%.
With `Cc1cccc(C(=O)O)c1O`, the activity, negative = inhibition is 2.46%.
Take `Cc1cc(NC(=O)C2=C(O)c3ccccc3S(=O)(=O)N2C)no1`: the activity, negative = inhibition is -1.12%.
On the same count and under the same terms, next, `NCC1CCC(C(=O)Oc2ccc(CCC(=O)O)cc2)CC1` (stereo not drawn): 4.31%; `O=C(O)Cn1c(C(=O)Nc2nc(-c3ccccc3Cl)cs2)cc2ccccc21`: 5.81%.
Turning to `CC(=O)Nc1ccc(OCCOCCOc2ccc(NC(C)=O)cc2)cc1`, the activity, negative = inhibition was 13%.

For another experiment, the system named is 3D7. The experiment is described as above. Conditions: P. falciparum in erythrocytes, SYBR Green DNA, 72 h; series mostly up to 28.7 µM. An outline of the steps:
as §1
With `CNc1c2c(nn1C)CCCC2`, the Potency result is “inactive”.
In the case of `NC(=O)CC[C@@H](N)C(=O)O`, the Potency result is “inactive”.
For `Cc1c(C(=O)NCCO)[n+](=O)c2ccccc2n1[O-]`, the Potency result is “inactive”.
Same read-out and setting: next, `CCCCOC(=O)c1ccc(N)cc1`: “inactive”; `CCCCCCCC(=O)OCC(O)CO` (stereo not drawn): “inactive”; `CCOc1cc(NC(C)=O)ccc1C(=O)OC`: “inactive”.
Regarding `C[C@@H](N)C(=O)O`, the Potency entry is “inactive”.
On to `CC(N)CCCC(C)(C)O` (stereo not drawn), for which the Potency entry is “inactive”.
For the molecule `O=C(O)Cc1ccc(CCNS(=O)(=O)c2ccc(Cl)cc2)cc1`, the Potency result was “inactive”.
In the case of `COC(=O)c1cccnc1`, the Potency result is “inactive”.
In the case of `O=C(Cn1ccnc1[N+](=O)[O-])NCCO`, the Potency entry was “inactive”.
Still for that read-out and setting: next, `Cc1ccc(S(=O)(=O)NC(=O)NC2CCCCC2)cc1`: “inactive”; `C[N+](C)(C)CC[N+]1(C)Cc2c(Cl)c(Cl)c(Cl)c(Cl)c2C1`: “inactive”; `O=C(O)CCC(=O)O`: “inactive”.
The same measure, in the same setting: then `NC(=O)NS(=O)(=O)c1ccc(N)cc1`, with “inactive”.
`O=C(/C=C/c1ccccc1)OCc1ccccc1`: the Potency result is “inactive”.
Turning to `COc1cc(C(=O)NCCCCCC(=O)O)cc(OC)c1OC`, the Potency entry is “inactive”.
Turning to `O[C@@H]1CO[C@H]2[C@@H]1OC[C@@H]2O`, the Potency result was “inactive”.
With `O=C(O)c1ccc(OCCCOc2ccc(C(=O)O)cc2)cc1`, the Potency result was “inactive”.
Consider `CC(=O)NS(=O)(=O)c1ccc(N)cc1`, for which the Potency entry was “inactive”.
Still for that read-out and setting: then `CC(=O)Nc1ccc(C(=O)O)cc1`, with “inactive”; and `CC1CCc2cc(F)cc3c(=O)c(C(=O)O)cn1c23` (stereo not drawn), with “inactive”; and `CCc1cccc(CC)c1NC(=O)CN(CC(=O)O)CC(=O)O`, with “inactive”.
Consider `O=c1[nH]c(=O)c2ccccc2o1`, for which the Potency result was “inactive”.
For `CN/C(=C\[N+](=O)[O-])NCCSCc1csc(CN(C)C)n1`, the Potency result is “inactive”.
For the molecule `NS(=O)(=O)c1cc(-c2nn[nH]n2)c(NCc2cccs2)cc1Cl`, the Potency entry was “inactive”.
Still for that read-out and setting: next, `Cn1c(=O)c2c(ncn2CCO)n(C)c1=O`: “inactive”; `Nc1ncnc2c1ncn2[C@@H]1O[C@H](COP(=O)(O)O)[C@@H](O)[C@H]1O`: “inactive”; `COc1ccc(C(=O)N2CCN(CC(=O)N3CCOCC3)CC2)cc1`: “inactive”.
For `C[C@@H]1O[C@@H](OC[C@H]2O[C@@H](Oc3c(-c4ccc(O)c(O)c4)oc4cc(O)cc(O)c4c3=O)[C@H](O)[C@@H](O)[C@@H]2O)[C@H](O)[C@H](O)[C@H]1O`, the Potency result was “inactive”.
The same measure, in the same setting: next, `CN1C(C)(C)CCCC1(C)C`: “inactive”; `Cc1cccc(C(=O)O)c1O`: “inactive”.
Still for that read-out and setting: then `Cc1cc(NC(=O)C2=C(O)c3ccccc3S(=O)(=O)N2C)no1`, with “inactive”; and `NCC1CCC(C(=O)Oc2ccc(CCC(=O)O)cc2)CC1` (stereo not drawn), with “inactive”; and `O=C(O)Cn1c(C(=O)Nc2nc(-c3ccccc3Cl)cs2)cc2ccccc21`, with “inactive”.
For `CC(=O)Nc1ccc(OCCOCCOc2ccc(NC(C)=O)cc2)cc1`, the Potency entry was “inactive”.
